About 83,000 compounds went through this panel and 20% of them were active in at least one assay; those are over-represented in the sample as a whole.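 Treatment: one concentration, 48 hours, 96-well format. Scoring: percent growth, with anything below 10 considered active.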 Values without a mark were called inactive. Activity calls are given as the source filed them.
Assays:
Test in all cases: NCI-60 one-dose screen, 48 h (100 = growth as untreated, 0 = no growth, -100 = all killed)
Details in all cases: 10 µM unless noted
HCT-15 colon = system: HCT-15 colon
HT29 colon = system: HT29 colon
SNB-75 CNS = system: SNB-75 CNS
SNB-19 CNS = system: SNB-19 CNS
U251 CNS = system: U251 CNS
UACC-62 melanoma = system: UACC-62 melanoma
LOX IMVI melanoma = system: LOX IMVI melanoma
SK-MEL-28 melanoma = system: SK-MEL-28 melanoma
SK-MEL-5 melanoma = system: SK-MEL-5 melanoma
PC-3 prostate = system: PC-3 prostate

Row | SMILES | growth (HCT-15 colon) | growth (HT29 colon) | growth (SNB-75 CNS) | growth (SNB-19 CNS) | growth (U251 CNS) | growth (UACC-62 melanoma) | growth (LOX IMVI melanoma) | growth (SK-MEL-28 melanoma) | growth (SK-MEL-5 melanoma) | growth (PC-3 prostate)
1 | CN(C)CCCOc1ccc(C(=C(c2ccccc2)C2CCCC2)c2ccc(OCCCN(C)C)cc2)cc1 | -89.2% (active) | -86.3% (active) | -66.1% (active) | -80.4% (active) | -74.4% (active) | -91.6% (active) | -84.3% (active) | -96.4% (active) |  | 
2 | C#CCN(C)CCCOc1ccc(NC(=O)CCCCCCC(=O)NO)cc1Cl | 64.9% | 10.5% | 26.3% | 30.3% | 8.98% (active) | -28.9% (active) | -61.4% (active) | 27.1% | -4.82% (active) | 
3 | CC1(C)CC[C@]2(C(=O)O)CC[C@]3(C)C(=CC[C@@H]4[C@@]5(C)CC[C@H](NOCCCN)C(C)(C)[C@@H]5CC[C@]43C)[C@@H]2C1 | 64.8% | 74% | 97% | 93.2% | 69% | 71.4% | 32.4% | 87.4% | 61.2% | 
4 | O=C(CSc1nc2ccccc2c(=O)n1-c1ccccc1)N/N=C/c1ccc(Oc2ccc(Br)cc2)cc1 | 63.7% | 38.2% | 57.8% | 39.9% | 21.5% | 68.8% | 21% | 70.9% | 59.1% | 
5 | CC1=C(C)C(=O)C(Nc2cccc(C(=O)OC(C)(C)C)c2)=CC1=O | 60.4% | 104% | 71% | 78.2% | 64.3% | 65.6% | 47.3% | 96.5% | 31.3% | 
6 | O=[N+]([O-])c1ccc(NC(=S)NNC(=S)Nc2ccc(F)cc2)cc1 | 61.7% | 98% | 103% | 94.4% | 90.5% | 58.8% | 72.3% | 98.4% | 89.9% | 
7 | O=C(/C=C/c1ccccc1)c1cccc(O)c1 | 89.3% | 110% | 81.8% | 96.1% | 91.2% | 81.1% | 66.1% | 104% |  | 
8 | CCNC(=O)Oc1ccc(/C(=C(/C)c2ccc(OC)cc2)c2ccc(OCCN3CCCCCC3)cc2)cc1 | -25.8% (active) | 10.5% | 59.4% | 61% | 38.8% | 41% | -6.62% (active) | 19.8% | 78.5% | 
9 | COc1cc2cc(Oc3ccc(NC(=O)c4cc(C(F)(F)F)cc(C(F)(F)F)c4)cc3)c(C)nc2cc1OCCN1CCOCC1 | 47.1% | 63.8% | 47.7% | 87.6% | 55% | 59.3% | 69.6% | 70.8% | 14.6% | 
10 | C#Cc1nc(/C=C\CCCCCCC(=O)NO)cs1 | 65.6% | 55% | -57.7% (active) | 71.6% | 70.6% | 31.2% |  | 54.1% | 31.9% | 
11 | COc1ccc([C@@H]2C(=O)N(c3cc(OC)c(OC)c(OC)c3)[C@H]2c2ccc(OC)c(O)c2)cc1 | 10.8% | -12% (active) | 43.1% | 29.7% | 19.3% | 29.2% | 19.4% | 67.8% | -22.9% (active) | 
12 | Cc1ccc(C)c(NC2=C(Cl)C(=O)c3nc(C)ccc3C2=O)c1 | -60.9% (active) | 86.4% | 63.2% | 17.1% | 1.85% (active) | -35.2% (active) | -69.5% (active) | -11.6% (active) |  | 9.58% (active)
13 | CN1CCN(Cc2ccc(NC(=O)c3cncc(C#Cc4cnc5ccc(OCC6COC6)nn45)c3)cc2C(F)(F)F)CC1 | -32.9% (active) | -50.9% (active) | -97.9% (active) | -44.9% (active) | -66.8% (active) | -49.8% (active) | -94% (active) | -85% (active) |  | -27.7% (active)
14 | N#Cc1c(-c2cccs2)c(C#N)c(=O)n(Cc2nc3ccccc3[nH]2)c1N | 98.2% | -93% (active) | 78.7% | 101% | 94.2% | 90.5% | 100% | 110% | 95.1% | 
15 | O=C(N/N=C\c1ccc([N+](=O)[O-])cc1)c1ccc2nc(-c3ccc(Br)cc3)[nH]c2c1 | 14.8% | -0.826% (active) | 56.4% | 41.6% | 4.44% (active) | 31.4% | -52.9% (active) | 36.8% | 2.52% (active) | 
16 | O=C(/C=C/c1cccc(F)c1)c1cccc(OCCCOc2cccc(C(=O)/C=C/c3cccc(F)c3)c2)c1 | 9.37% (active) | 9.59% (active) | 112% | 65.1% | 34.5% | 81.3% | -37.9% (active) | 106% | 99.4% | 
17 | C=C1CCc2nc(SCC(=O)O)ccc2N1 | 99.1% | 109% | 85.1% | 92.7% | 112% | 93.2% | 96.9% | 106% | 101% | 
18 | COC(=O)CCCNCCCn1ccc2cc(NCc3cccc(-c4ccccc4)c3C)ccc21 | 55.5% | 90.7% | 68.9% | 82.4% | 64.8% | 83.4% | 4.91% (active) |  | 92.8% | 
19 | O=C(CCCCCCNC(=O)C(O)(O)C(F)(F)F)Nc1nc2ccccc2s1 | 6.75% (active) | 6.91% (active) | 38.9% | 17% | -35.4% (active) | -62.7% (active) | -81.3% (active) | -4.84% (active) | -72.5% (active) | 

Row | SMILES | growth (HCT-15 colon) | growth (HT29 colon) | growth (SNB-75 CNS) | growth (SNB-19 CNS) | growth (U251 CNS) | growth (UACC-62 melanoma) | growth (LOX IMVI melanoma) | growth (SK-MEL-28 melanoma) | growth (SK-MEL-5 melanoma) | growth (PC-3 prostate)
20 | COc1ccccc1/C=C1\Oc2ccc(O)c(O)c2C1=O | 77.5% | 105% | 82.6% | 86.4% | 86.8% | 92.1% | 83.5% | 94% | 99% | 
21 | CCOC(=O)c1cccc(NC2=C(Cl)C(=O)C(C)=C(C)C2=O)c1 | 99.3% | 110% | 104% | 96.5% | 90.9% | 94.7% | 91.9% | 110% | 100% | 
22 | N/C(=N\C(N)=N\c1nc2ccccc2s1)c1ccc(Cl)cc1 | 37.1% | 98.4% | 99.1% | 84% | 26.8% | 81.9% | 20.8% | 95.5% |  | 
23 | CC(=O)N1N=C(c2cc3ccccc3oc2=O)CC1c1cn(-c2ccccc2)nc1-c1ccc(C)cc1 (centres undefined) | 103% | 108% | 90.7% | 96% | 104% | 95.2% | 95.7% |  | 101% | 
24 | Brc1ccc(-c2cc(-c3ccc4c(c3)OC=CO4)n[nH]2)s1 | 61.9% | 74.1% | 74% | 91.7% | 88.8% | 83.2% |  | 91.6% |  | 
25 | COc1ccc(C(=O)c2c(N)c(C#N)cn2-c2ccc(Cl)cc2Cl)cc1 | 99.3% | 98.5% | 91% | 93.1% | 99.2% | 89.6% | 84% | 97.9% | 98.7% | 
26 | CCCCSC1=C(Cl)CN(c2ccccc2)C1=O | 101% | 114% | 105% | 101% | 99.6% | 95.7% | 36.4% | 101% | 101% | 
27 | Cc1ccc(/C=N/Nc2nc(Nc3ccccc3)nc(Nc3ccc(S(N)(=O)=O)cc3)n2)cc1 | 53.5% | 54.8% | 67.7% | 77.6% | 62.6% | 91.3% | 54.9% | 75.7% | 76% | 
28 | COc1ccc2[nH]cc(-c3nn4cc(-c5ccncc5)nc4s3)c2c1 | 37.8% | 66.6% | 61.7% | 75.3% | 67.9% | 63.8% | 57.8% | 112% | 67.4% | 
29 | CC(=O)Nc1ccccc1-c1nc2ccccc2s1 | 96.7% | 105% | 69.8% | 94.6% | 108% | 94.3% | 97.3% | 112% | 99% | 
30 | O=[N+]([O-])c1ccc(NC(=S)NNC(=S)Nc2ccc(Br)cc2)cc1 | 42.1% | 95% | 121% | 98.6% | 88.4% | 48.5% | 60.9% | 102% | 92.7% | 
31 | COc1cc(C(=O)c2cc(C(C)=O)c3ccc(C)cn23)cc(OC)c1OC | 18.9% | 15.6% | 6.02% (active) | 40% | 34% | 17.2% | 34.5% | 58.1% | 36.7% | 
32 | COc1ccc2sc(NC(=O)CCCCCCNC(=O)C(O)(O)C(F)(F)F)nc2c1 | 5.37% (active) | 5.06% (active) | 41.4% | 15.9% | -51.5% (active) | -64.6% (active) | -81% (active) | 1.51% (active) | -82.2% (active) | 
33 | O=C(/C=C/c1ccc(F)cc1)Nc1cccc2cccnc12 | 75.4% | 105% | 106% | 109% | 102% | 91.8% | 121% | 109% |  | 98.5%
34 | Fc1ccc(-c2cn3c(-c4c[nH]c5ccc(Br)cc45)csc3n2)cc1 | 77.8% | 97.9% | -7.44% (active) | 52.6% | 47.8% | 65.7% | 13.1% | 87.8% | 95.2% | 
35 | CNC(=O)c1cc(-c2ccc(NC(=S)Nc3cccc(C(F)(F)F)c3)cc2)nc2cccnc12 | 98.2% | 99.7% | 91.2% | 94.7% | 95.3% | 89.9% | 95.3% | 99.9% | 96.2% | 
36 | O=C(CCCCCCN1CC(=O)N2[C@@H](c3ccc(Cl)s3)c3[nH]c4ccccc4c3C[C@H]2C1=O)NO | 77.1% | 38.9% | 22.5% | 52.2% | 50.3% | 21.9% | -62.7% (active) | 37.2% |  | 47.4%
37 | CC(C)Sc1nc(-c2ccccc2)c(C#N)c(N2CCOCC2)n1 | 80.2% | 71.8% | 9.58% (active) | 69% | 44.8% | 91.7% | 35.6% | 88.6% | 95.5% | 
38 | CCCCN1C(=O)/C(=c2\sc3n(c2=O)C2C(NN=3)N(CC)C(=O)N2CC)c2cc(C)ccc21 (centres undefined) |  | 102% | 87.9% | 93.3% | 98.3% | 71.6% | 78.8% | 102% | 92.8% | 95.8%

Source: PubChem BioAssay (NCI)
